# From the supplement of paper PMC11732987, “Enantioselective OTUD7B fragment discovery through chemoproteomics screening and high-throughput optimisation” (Communications Chemistry, 2025)
# Unmarked numbers belong to inactive results.
# Legend:
# Assay in all cases: log2 ratio of Biotin-Ahx-Ub-VS probe labelling (fragment/DMSO); higher = less target engagement (more negative = stronger competition), active = hit call of the paper (q ≤ 0.05, log2 ratio ≤ -1)
# Details in all cases: compound concentration: 200 uM; treatment time: 3 h
# OTUD6B = target: T1, OTUD6B (UniProt Q8N6M0)
# T1 sequence (whole entry): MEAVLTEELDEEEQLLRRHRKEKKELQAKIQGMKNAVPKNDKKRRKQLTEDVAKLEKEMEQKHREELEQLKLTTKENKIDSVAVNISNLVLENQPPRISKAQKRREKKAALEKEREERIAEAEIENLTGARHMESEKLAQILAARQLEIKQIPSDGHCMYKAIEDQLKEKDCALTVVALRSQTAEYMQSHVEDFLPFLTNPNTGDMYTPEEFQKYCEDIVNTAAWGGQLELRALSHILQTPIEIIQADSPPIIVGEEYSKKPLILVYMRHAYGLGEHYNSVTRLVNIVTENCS
# In short: (§1)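 Labelling with Biotin-Ahx-Ub-VS (0.5 µM final, 1 h) followed a 3 h triplicate treatment of HEK293T lysate (495 µg per sample, Tris/CHAPS/IGEPAL buffer with protease inhibitors) with fragment at 200 µM or vehicle. Labelled DUBs were NeutrAvidin-enriched, digested with LysC and trypsin, and run by diaPASEF LC-MS/MS. The values, average log2 fragment/vehicle ratios by unpaired t-test, come from global-median-normalised Spectronaut label-free quantities. Proteins with ≥2 unique peptides were used.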
# OTUD7B = target: T2, OTUD7B (UniProt Q6GQQ9)
# T2 sequence (whole entry): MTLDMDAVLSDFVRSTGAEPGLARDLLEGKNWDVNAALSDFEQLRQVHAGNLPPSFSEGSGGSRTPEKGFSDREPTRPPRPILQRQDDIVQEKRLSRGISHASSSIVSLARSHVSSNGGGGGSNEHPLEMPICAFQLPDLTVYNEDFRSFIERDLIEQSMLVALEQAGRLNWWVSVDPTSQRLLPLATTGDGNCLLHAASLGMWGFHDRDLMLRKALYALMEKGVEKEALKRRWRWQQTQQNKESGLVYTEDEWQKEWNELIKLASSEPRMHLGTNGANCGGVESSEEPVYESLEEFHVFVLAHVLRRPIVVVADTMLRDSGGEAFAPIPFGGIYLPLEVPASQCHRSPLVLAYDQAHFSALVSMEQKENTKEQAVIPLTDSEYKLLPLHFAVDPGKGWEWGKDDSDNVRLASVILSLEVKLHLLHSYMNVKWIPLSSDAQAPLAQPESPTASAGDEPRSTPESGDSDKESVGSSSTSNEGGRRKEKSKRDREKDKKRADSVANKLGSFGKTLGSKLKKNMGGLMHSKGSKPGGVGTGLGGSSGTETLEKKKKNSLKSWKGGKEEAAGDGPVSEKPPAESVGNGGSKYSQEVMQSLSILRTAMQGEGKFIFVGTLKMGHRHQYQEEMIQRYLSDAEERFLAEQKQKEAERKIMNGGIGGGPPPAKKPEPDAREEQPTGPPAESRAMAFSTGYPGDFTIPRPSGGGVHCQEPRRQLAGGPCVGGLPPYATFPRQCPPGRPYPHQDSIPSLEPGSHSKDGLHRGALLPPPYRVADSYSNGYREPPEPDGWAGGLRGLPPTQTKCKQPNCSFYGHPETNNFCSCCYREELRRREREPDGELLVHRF
# In short: as §1
# PRPF8 = PRPF8 (UniProt Q6P2Q9)
# In short: as §1
# PSMD7 = target: T3, PSMD7 (UniProt P51665)
# T3 sequence (whole entry): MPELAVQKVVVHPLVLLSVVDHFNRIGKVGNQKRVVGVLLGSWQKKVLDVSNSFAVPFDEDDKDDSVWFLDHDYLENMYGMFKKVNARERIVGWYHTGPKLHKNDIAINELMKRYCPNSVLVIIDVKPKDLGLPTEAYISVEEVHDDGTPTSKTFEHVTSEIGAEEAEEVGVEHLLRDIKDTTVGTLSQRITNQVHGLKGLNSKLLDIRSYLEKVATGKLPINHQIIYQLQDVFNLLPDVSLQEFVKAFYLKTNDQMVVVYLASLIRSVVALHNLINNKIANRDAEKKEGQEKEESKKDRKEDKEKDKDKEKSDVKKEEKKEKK
# In short: as §1
# UCHL1 = UCHL1 (UniProt P09936)
# UCHL1, sequence (P09936 whole entry, looked up): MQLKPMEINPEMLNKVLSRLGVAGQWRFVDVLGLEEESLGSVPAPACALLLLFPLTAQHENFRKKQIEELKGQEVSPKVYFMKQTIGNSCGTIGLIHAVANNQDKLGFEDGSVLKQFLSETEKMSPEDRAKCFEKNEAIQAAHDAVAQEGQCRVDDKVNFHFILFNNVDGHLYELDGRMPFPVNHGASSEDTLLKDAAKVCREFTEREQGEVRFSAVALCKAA
# In short: as §1
# UCHL3 = target: T4, UCHL3 (UniProt P15374)
# T4 sequence (whole entry): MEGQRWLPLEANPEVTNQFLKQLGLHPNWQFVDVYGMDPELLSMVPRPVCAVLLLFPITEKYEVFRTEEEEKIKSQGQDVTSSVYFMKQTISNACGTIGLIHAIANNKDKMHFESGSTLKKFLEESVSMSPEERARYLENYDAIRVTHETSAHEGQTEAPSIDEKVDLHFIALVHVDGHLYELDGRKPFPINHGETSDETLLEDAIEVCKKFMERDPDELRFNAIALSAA
# In short: as §1
# UCHL5 = target: T5, UCHL5 (UniProt Q9Y5K5)
# T5 sequence (whole entry): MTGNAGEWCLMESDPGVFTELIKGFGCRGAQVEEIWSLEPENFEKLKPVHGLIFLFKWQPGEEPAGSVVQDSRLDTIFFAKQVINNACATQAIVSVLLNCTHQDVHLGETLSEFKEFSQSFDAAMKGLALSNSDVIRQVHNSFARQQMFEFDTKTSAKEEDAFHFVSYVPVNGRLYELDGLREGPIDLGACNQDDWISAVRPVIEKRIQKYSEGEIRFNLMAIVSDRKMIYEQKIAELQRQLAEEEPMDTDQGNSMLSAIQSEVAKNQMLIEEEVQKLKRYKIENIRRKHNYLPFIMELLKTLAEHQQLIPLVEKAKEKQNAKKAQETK
# In short: as §1
# USP10 = USP10 (UniProt Q14694)
# USP10, sequence (Q14694 whole entry): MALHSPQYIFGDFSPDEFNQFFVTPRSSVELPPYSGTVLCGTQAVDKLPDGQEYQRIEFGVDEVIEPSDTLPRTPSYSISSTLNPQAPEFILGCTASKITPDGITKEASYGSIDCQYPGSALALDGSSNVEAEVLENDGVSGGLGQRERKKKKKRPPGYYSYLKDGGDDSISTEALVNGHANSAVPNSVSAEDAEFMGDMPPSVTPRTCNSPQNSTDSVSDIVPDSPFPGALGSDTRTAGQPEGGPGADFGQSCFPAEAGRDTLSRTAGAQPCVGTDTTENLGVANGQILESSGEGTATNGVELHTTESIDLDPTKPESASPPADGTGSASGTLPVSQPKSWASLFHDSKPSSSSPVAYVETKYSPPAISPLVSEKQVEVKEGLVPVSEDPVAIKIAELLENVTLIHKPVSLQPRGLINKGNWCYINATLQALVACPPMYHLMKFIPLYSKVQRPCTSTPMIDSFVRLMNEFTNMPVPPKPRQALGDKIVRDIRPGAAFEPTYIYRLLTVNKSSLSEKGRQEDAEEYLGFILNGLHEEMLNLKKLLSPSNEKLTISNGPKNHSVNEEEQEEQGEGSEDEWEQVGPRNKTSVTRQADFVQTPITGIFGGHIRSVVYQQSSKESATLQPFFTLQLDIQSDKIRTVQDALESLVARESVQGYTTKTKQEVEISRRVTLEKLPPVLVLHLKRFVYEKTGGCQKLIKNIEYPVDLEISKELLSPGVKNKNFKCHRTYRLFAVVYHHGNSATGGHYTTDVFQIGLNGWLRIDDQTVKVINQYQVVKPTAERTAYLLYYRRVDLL
# In short: as §1
# USP15 = target: T6, USP15 (UniProt Q9Y4E8)
# T6 sequence (whole entry): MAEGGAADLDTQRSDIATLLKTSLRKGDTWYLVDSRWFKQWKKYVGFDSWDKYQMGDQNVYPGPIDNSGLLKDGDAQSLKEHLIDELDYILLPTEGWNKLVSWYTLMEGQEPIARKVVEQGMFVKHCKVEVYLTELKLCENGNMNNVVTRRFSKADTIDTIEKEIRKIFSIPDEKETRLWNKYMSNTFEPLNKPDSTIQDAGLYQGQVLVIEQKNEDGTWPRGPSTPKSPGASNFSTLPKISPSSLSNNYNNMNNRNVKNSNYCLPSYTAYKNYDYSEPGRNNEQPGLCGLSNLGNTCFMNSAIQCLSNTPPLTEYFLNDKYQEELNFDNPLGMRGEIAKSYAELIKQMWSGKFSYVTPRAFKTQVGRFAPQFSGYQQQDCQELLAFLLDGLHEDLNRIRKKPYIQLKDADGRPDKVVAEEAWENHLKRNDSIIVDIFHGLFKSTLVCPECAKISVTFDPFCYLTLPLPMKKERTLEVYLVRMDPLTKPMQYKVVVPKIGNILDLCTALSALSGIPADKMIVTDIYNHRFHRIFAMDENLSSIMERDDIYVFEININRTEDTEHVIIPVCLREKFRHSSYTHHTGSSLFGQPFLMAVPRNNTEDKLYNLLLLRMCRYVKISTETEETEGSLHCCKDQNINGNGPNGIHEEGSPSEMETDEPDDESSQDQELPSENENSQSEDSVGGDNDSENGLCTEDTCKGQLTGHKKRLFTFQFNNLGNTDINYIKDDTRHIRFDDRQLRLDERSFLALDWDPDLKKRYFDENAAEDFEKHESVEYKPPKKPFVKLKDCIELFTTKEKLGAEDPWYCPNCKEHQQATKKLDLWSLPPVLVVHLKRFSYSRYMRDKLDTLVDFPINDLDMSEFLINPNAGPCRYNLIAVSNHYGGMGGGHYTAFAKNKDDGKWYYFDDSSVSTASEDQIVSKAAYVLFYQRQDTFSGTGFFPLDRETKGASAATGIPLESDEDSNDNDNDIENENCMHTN
# In short: as §1
# USP16 = USP16 (UniProt Q9Y5T5)
# USP16, sequence (Q9Y5T5 whole entry, looked up): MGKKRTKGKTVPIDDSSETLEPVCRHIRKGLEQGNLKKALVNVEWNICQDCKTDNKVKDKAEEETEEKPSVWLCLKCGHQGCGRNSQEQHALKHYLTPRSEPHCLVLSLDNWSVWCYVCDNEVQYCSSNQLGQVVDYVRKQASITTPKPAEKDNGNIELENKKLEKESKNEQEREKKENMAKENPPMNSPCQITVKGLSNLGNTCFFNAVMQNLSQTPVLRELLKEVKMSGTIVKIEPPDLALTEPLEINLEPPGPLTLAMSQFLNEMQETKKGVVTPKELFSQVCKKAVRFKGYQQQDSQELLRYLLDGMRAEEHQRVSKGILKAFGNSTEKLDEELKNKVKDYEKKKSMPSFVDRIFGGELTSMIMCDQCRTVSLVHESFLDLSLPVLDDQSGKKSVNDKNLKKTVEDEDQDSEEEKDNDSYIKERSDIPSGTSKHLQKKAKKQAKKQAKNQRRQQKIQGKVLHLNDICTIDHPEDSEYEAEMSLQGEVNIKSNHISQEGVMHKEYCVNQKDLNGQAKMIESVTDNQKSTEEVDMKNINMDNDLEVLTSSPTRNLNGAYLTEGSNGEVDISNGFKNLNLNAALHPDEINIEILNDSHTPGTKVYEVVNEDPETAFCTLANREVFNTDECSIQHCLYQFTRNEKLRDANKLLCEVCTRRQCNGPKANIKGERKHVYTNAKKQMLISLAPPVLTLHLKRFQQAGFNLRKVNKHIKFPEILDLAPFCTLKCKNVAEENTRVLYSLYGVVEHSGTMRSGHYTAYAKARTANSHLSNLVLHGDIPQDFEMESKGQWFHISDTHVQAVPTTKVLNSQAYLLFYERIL
# In short: as §1
smiles,measurement,setting,value
COCC1C=CCCN1C(=O)CCl (stereo not given),log2 ratio of Biotin-Ahx-Ub-VS probe labelling,OTUD6B,-0.121
same,log2 ratio of Biotin-Ahx-Ub-VS probe labelling,OTUD7B,-0.466
same,log2 ratio of Biotin-Ahx-Ub-VS probe labelling,PRPF8,-0.181
same,log2 ratio of Biotin-Ahx-Ub-VS probe labelling,PSMD7,-0.134
same,log2 ratio of Biotin-Ahx-Ub-VS probe labelling,UCHL1,-1.94 (active)
same,log2 ratio of Biotin-Ahx-Ub-VS probe labelling,UCHL3,-0.0426
same,log2 ratio of Biotin-Ahx-Ub-VS probe labelling,UCHL5,-0.167
same,log2 ratio of Biotin-Ahx-Ub-VS probe labelling,USP10,-0.0693
same,log2 ratio of Biotin-Ahx-Ub-VS probe labelling,USP15,-0.145
same,log2 ratio of Biotin-Ahx-Ub-VS probe labelling,USP16,-0.0544
